In all, about 360,000 compounds went through this assay and about 3,000 (0.83%) were called active. No stated cut-off is given here; in the data, active means inhibition above about 50%; inactive means the rest. Only a selection was taken, and actives are over-represented in it overall.
These compounds were tested against DNA (cytosine-5)-methyltransferase 1 (Homo sapiens) (UniProt P26358) (assay: inhibition of DNA methyltransferase DNMT1 – biochemical, molecular beacon, fluorescence, HinP1I cleavage, uHTS, primary screen (AID 588458)). Conditions: at 10 µM, stronger effect = higher value.
DNA (cytosine-5)-methyltransferase 1 (Homo sapiens), sequence (P26358 504-1616 limits assumed): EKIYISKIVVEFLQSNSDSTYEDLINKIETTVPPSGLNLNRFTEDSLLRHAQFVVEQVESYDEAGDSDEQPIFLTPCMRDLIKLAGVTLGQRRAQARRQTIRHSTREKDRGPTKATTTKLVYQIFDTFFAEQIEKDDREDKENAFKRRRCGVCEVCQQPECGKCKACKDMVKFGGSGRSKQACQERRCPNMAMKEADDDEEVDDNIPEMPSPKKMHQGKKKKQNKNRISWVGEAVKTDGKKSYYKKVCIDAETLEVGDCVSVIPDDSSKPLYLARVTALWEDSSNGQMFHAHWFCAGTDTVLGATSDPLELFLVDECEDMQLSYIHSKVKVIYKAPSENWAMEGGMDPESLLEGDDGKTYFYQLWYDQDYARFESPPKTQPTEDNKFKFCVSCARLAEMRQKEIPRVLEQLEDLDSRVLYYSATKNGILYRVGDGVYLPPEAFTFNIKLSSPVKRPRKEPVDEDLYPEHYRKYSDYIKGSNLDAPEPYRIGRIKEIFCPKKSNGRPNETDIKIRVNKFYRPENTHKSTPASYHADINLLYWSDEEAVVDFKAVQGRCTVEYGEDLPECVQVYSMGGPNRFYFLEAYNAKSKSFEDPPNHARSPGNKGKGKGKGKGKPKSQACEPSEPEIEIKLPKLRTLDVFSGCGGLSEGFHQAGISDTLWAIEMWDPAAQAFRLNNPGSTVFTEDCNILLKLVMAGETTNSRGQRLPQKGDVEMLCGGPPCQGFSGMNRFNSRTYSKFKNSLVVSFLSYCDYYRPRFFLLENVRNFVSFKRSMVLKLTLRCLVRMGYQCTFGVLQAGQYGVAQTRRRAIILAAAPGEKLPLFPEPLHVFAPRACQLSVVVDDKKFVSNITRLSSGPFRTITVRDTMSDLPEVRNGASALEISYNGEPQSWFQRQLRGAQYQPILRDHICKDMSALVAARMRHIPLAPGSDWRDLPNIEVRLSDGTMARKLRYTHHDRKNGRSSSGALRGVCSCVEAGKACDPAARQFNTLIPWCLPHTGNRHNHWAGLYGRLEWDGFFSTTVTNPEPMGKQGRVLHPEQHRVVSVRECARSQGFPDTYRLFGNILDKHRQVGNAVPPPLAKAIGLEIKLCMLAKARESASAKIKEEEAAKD
In the case of `Cc1cc(C)c(C(=O)CSc2nc(C)cc(=O)[nH]2)c(C)c1`, the inhibition (reported as % activation of signal) is reported as -2.03% (inactive).
For `COc1cccc(C(=O)Nc2ccc3nc4n(c(=O)c3c2)CCCCC4)c1`, the inhibition (reported as % activation of signal) was 3.72% (inactive).
In the case of `CN(C)/C=C(/C(=O)c1ccc(F)cc1)S(=O)(=O)c1ccc(F)cc1`, the inhibition (reported as % activation of signal) is reported as 1.17% (inactive).
In the case of `COc1ccc(S(=O)(=O)N2CCC(C(=O)NCCC(=O)NCCc3cccc(F)c3)CC2)cc1`, the inhibition (reported as % activation of signal) is reported as 2% (inactive).
In the case of `Clc1ccc(C2=CSC3=Nc4cccc5cccc(c45)N23)cc1`, the inhibition (reported as % activation of signal) is reported as 61.1% (active).
In the case of `Cc1cc(C)c(-c2csc(NC(=O)CCCc3nc4ccccc4c(=O)[nH]3)n2)c(C)c1`, the inhibition (reported as % activation of signal) is reported as -5% (inactive).
`CC(=O)c1ccc(Nc2nc(C(N)c3ccccc3Cl)cs2)cc1` (stereo unspecified) was tested, and the inhibition (reported as % activation of signal) was -17.7% (inactive).
With `Cc1ccc(SCC(=O)NC(=O)NCc2ccco2)c(C)c1` the inhibition (reported as % activation of signal) was 48.3% (inactive).
In the case of `O=C(NCCN1CCOCC1)c1cc(Sc2cccc(Cl)c2)nc2ccccc12`, the inhibition (reported as % activation of signal) is reported as -4.33% (inactive).
For `O=c1c2cc([N+](=O)[O-])ccc2nc2n1CCC2`, the inhibition (reported as % activation of signal) was 2.73% (inactive).
`O=C(NCCc1cccc(F)c1)C1CC(O)CN1C(=O)Nc1ccccc1` (stereo unspecified) was tested, and the inhibition (reported as % activation of signal) was 7.51% (inactive).
In the case of `CCNC(=O)C1CCCN(C(=O)c2cc(F)ccc2C)CC1` (stereo unspecified), the inhibition (reported as % activation of signal) is reported as 58% (active).
`CCCNC(=O)C(=O)Nc1cc2c3c(c1)CCC(=O)N3CCC2` was tested, and the inhibition (reported as % activation of signal) was -0.17% (inactive).
With `O=C(NCCN1C(=O)S/C(=C\c2cccnc2)C1=O)c1cccc(OC(F)F)c1` the inhibition (reported as % activation of signal) was -3.23% (inactive).
`Cc1ccc(-c2nn(-c3ccccc3)cc2/C=C2\SC(=S)N(CCCCCC(=O)O)C2=O)o1` was tested, and the inhibition (reported as % activation of signal) was 87.9% (active).
With `O=C1N[C@@H](Cc2ccccc2)C(=O)N2[C@@H]3N(S(=O)(=O)c4ccc(F)cc4)c4ccccc4[C@]3(Br)C[C@@H]12` the inhibition (reported as % activation of signal) was -4.71% (inactive).
For `Cc1cccc(NC(=S)N2CCC(c3nc4ccccc4s3)CC2)c1`, the inhibition (reported as % activation of signal) was -5.14% (inactive).
In the case of `COc1cc(NC(=O)CCNC(=O)Cn2ccc3ccccc3c2=O)cc(OC)c1OC`, the inhibition (reported as % activation of signal) is reported as -1.53% (inactive).
For `CC(C)Cc1nc(Cl)c(C#N)c2c1CCC2`, the inhibition (reported as % activation of signal) was 3.27% (inactive).
For `CCOc1ccc(C(=O)Nc2cc(Cl)ccc2-n2cncn2)cc1OC`, the inhibition (reported as % activation of signal) was 0.02% (inactive).
`COc1ccc2sc(-c3ccc(S(C)(=O)=O)cc3)c(C#Cc3cncn3C)c2c1` was tested, and the inhibition (reported as % activation of signal) was -10.4% (inactive).
`CCOc1ccc(NC(=O)CSc2ncnc3c2sc2ccccc23)cc1` was tested, and the inhibition (reported as % activation of signal) was 11.2% (inactive).
For `Cc1nnc(SCC2=C(C(=O)O)N3C(=O)C(NC(=O)Cn4nc(C)c(Cl)c4C)C3SC2)s1` (stereo unspecified), the inhibition (reported as % activation of signal) was 2.36% (inactive).
`Cc1ccc(NC(=O)Cn2c(=O)n(CCC(=O)NC3CCN(Cc4ccccc4)CC3)c(=O)c3ccccc32)cc1` was tested, and the inhibition (reported as % activation of signal) was 1.32% (inactive).
With `COc1ccc(Br)cc1/C=N/Nc1ccc(S(=O)(=O)Nc2ccccc2C(=O)O)cc1[N+](=O)[O-]` the inhibition (reported as % activation of signal) was 97.5% (active).
`COc1cccc(NC(=O)c2ccc3c(SCC(=O)O)c4c(nc3c2)CCCC4)c1` was tested, and the inhibition (reported as % activation of signal) was 9.48% (inactive).
`CC(=O)Nc1ccc(SCC(=O)NC(=O)c2ccc(Cl)cc2)cc1` was tested, and the inhibition (reported as % activation of signal) was 69.8% (active).
`O=C(CN1CCN(S(=O)(=O)c2cccc(Cl)c2)CC1)N1CCCCC1` was tested, and the inhibition (reported as % activation of signal) was -1.19% (inactive).
For `O=C(c1ccc(CS(=O)Cc2ccccc2Cl)o1)N1CCN(c2ccccc2)CC1` (stereo unspecified), the inhibition (reported as % activation of signal) was 5.54% (inactive).
For `COc1ccccc1CNS(=O)(=O)c1c(C)[nH]c(C)c1C(=O)N1CCCCC1`, the inhibition (reported as % activation of signal) was 2.18% (inactive).
For `COC(=O)c1ccc(C2NC(=O)NC(C)=C2C(=O)N(C)C)cc1` (stereo unspecified), the inhibition (reported as % activation of signal) was 0.97% (inactive).
For `O=C(O)C1CCC(CNS(=O)(=O)c2ccc(Br)cc2)CC1` (stereo unspecified), the inhibition (reported as % activation of signal) was 0.46% (inactive).
With `COc1ccc(C(CC(=O)Nc2ccc(C)cc2)NC(=O)C(F)(F)F)cc1` (stereo unspecified) the inhibition (reported as % activation of signal) was 1.22% (inactive).
`CCCCC(=O)N(c1ccc(OC)cc1)C1C=CS(=O)(=O)C1` (stereo unspecified) was tested, and the inhibition (reported as % activation of signal) was -1.75% (inactive).
With `CCC/C=C(\CCC)C(NC(=O)Cc1ccccc1)c1ccc(C(=O)OC)cc1` (stereo unspecified) the inhibition (reported as % activation of signal) was 64.2% (active).
With `CC(C)(C)NC(=O)CN(Cc1cccs1)C(=O)CNS(=O)(=O)c1ccccc1` the inhibition (reported as % activation of signal) was -3.38% (inactive).
`COc1cc(-c2nnc(NC(=O)CS(=O)(=O)c3ccc(Cl)cc3)o2)cc(OC)c1OC` was tested, and the inhibition (reported as % activation of signal) was 64.7% (active).
`CC(c1nnc(SCC(=O)Nc2sccc2C#N)n1-c1ccc(Cl)cc1)N(C)C` (stereo unspecified) was tested, and the inhibition (reported as % activation of signal) was -2.07% (inactive).
For `Cc1ccn2c(c1)nc(=O)c1cc(S(=O)(=O)N3CCC(C)CC3)ccc12`, the inhibition (reported as % activation of signal) was 2.87% (inactive).
In the case of `O=C(CCC(=O)N1CCCC1)Nc1ccc([N+](=O)[O-])cc1`, the inhibition (reported as % activation of signal) is reported as 0.7% (inactive).
For `COc1cc(/C=N/N=C(\N)c2nonc2N)cc(OC)c1OC`, the inhibition (reported as % activation of signal) was -0.45% (inactive).
In the case of `CCN1CCN(C(=O)N[C@@H](C(=O)N[C@@H]2C(=O)N3C(C(=O)O)=C(CSc4nnnn4C)CS[C@H]23)c2ccc(O)cc2)C(=O)C1=O`, the inhibition (reported as % activation of signal) is reported as 1.74% (inactive).
In the case of `NC1=CC(=O)C(=O)c2cccnc21`, the inhibition (reported as % activation of signal) is reported as 100% (active).
With `c1ccc2cc3c(NCCN4CCOCC4)ccnc3cc2c1` the inhibition (reported as % activation of signal) was 54.4% (active).
`NC(=O)CCC(NS(=O)(=O)c1ccc(Cl)cc1)C(=O)NCc1ccccc1Cl` (stereo unspecified) was tested, and the inhibition (reported as % activation of signal) was 4.11% (inactive).
In the case of `COc1ccc(/C=C/C(=O)OCC(=O)N2CCN(S(=O)(=O)c3ccc(C)cc3C)CC2)cc1OC`, the inhibition (reported as % activation of signal) is reported as -0.56% (inactive).
`CC(C)CC(CCc1ccccc1)OS(N)(=O)=O` (stereo unspecified) was tested, and the inhibition (reported as % activation of signal) was 4.1% (inactive).
For `CCOc1ccc(-n2cnnn2)cc1S(=O)(=O)N1CCC(C)CC1C` (stereo unspecified), the inhibition (reported as % activation of signal) was 4.44% (inactive).
`Cc1ccccc1-n1cc(CNC(=O)C2CCC(=O)N(C3CC3)C2)cn1` (stereo unspecified) was tested, and the inhibition (reported as % activation of signal) was 0.34% (inactive).
In the case of `O=C(COc1ccc([N+](=O)[O-])cc1)Nc1cccc(C(=O)Nc2ccccc2C(=O)O)c1`, the inhibition (reported as % activation of signal) is reported as -0.08% (inactive).
`Cc1ccc2c(c1)N(CC(=O)N1CCC(C)CC1)C(=O)c1cccnc1O2` was tested, and the inhibition (reported as % activation of signal) was -0.74% (inactive).
In the case of `CCCCNc1c(-c2cccc(Sc3ccc(OC)cc3)c2)nc2ccccn12`, the inhibition (reported as % activation of signal) is reported as -24.9% (inactive).
For `O=C(NCCc1ccc(F)cc1)c1ccc(S(=O)(=O)N2CCCCC2)cc1`, the inhibition (reported as % activation of signal) was -2.12% (inactive).
`CCOC(=O)c1c(NC(=O)Cn2nc(C(F)(F)F)cc2C)sc2c1CCC2` was tested, and the inhibition (reported as % activation of signal) was -22.3% (inactive).
In the case of `COc1ccc(OCC(=O)NNC(=O)C2CCC2)cc1`, the inhibition (reported as % activation of signal) is reported as 0.09% (inactive).
`CN1C(=O)c2cccc3c(N)ccc(c23)C1=O` was tested, and the inhibition (reported as % activation of signal) was 68.8% (active).
With `CCCCN1CC(CO)Oc2cccc(F)c2S1(=O)=O` (stereo unspecified) the inhibition (reported as % activation of signal) was 0.29% (inactive).
With `Cc1ccc(C(=O)NNc2ncnc3ccccc23)cc1` the inhibition (reported as % activation of signal) was 2.1% (inactive).
In the case of `O=C1CSc2ccc(S(=O)(=O)NCc3ccccc3)cc2N1`, the inhibition (reported as % activation of signal) is reported as -1.62% (inactive).
With `CC(C)c1ccc(Nc2nnc(SCC(=O)c3nnc(-c4ccccc4)o3)s2)cc1` the inhibition (reported as % activation of signal) was 79.2% (active).
With `COCCCC1CCN(C(=O)C2CCC(=O)N(C3CCCCCC3)C2)CC1` (stereo unspecified) the inhibition (reported as % activation of signal) was -2.02% (inactive).
